Laboratory results reported in PubChem BioAssay AID1445 (SRMLSC, 2008).
Among all 220,000 compounds or so, about 910 (0.41%) were called active. The sample as a whole holds a higher share of actives than the screen did. Results with a measured potency or affinity are listed apart. Unmarked numbers belong to inactive results.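 The calls were made as follows: active = primary inhibition above the hit cutoff, then over 50% inhibition at one or more dose response concentrations (cut at about 23% in these data, passing the limit was not always enough); inconclusive = conflicting primary data, or primary hits not chosen for dose response; inactive = low primary inhibition, or under 50% at every dose.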 Where a SMILES comes first, the peptide text is derived from it. The star is where a group is joined. Boc = CC(C)(C)OC(=O)*

What follows are molecules tested against Aminopeptidase N (Plasmodium falciparum (isolate 3D7)) (UniProt O96935) (assay: malaria alanyl aminopeptidase activity blockers – biochemical, fluorogenic H-Leu-NHMec substrate, 1536-well (AID 1445;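 also: plate controls were DMSO full reaction for no effect and no enzyme background for full effect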)). Conditions: recombinant M1AAP, H-Leu-NHMec fluorogenic kinetic assay; at 30 µM, stronger effect = higher value unless noted.
Chain of Aminopeptidase N (Plasmodium falciparum (isolate 3D7)) (O96935 whole entry, looked up): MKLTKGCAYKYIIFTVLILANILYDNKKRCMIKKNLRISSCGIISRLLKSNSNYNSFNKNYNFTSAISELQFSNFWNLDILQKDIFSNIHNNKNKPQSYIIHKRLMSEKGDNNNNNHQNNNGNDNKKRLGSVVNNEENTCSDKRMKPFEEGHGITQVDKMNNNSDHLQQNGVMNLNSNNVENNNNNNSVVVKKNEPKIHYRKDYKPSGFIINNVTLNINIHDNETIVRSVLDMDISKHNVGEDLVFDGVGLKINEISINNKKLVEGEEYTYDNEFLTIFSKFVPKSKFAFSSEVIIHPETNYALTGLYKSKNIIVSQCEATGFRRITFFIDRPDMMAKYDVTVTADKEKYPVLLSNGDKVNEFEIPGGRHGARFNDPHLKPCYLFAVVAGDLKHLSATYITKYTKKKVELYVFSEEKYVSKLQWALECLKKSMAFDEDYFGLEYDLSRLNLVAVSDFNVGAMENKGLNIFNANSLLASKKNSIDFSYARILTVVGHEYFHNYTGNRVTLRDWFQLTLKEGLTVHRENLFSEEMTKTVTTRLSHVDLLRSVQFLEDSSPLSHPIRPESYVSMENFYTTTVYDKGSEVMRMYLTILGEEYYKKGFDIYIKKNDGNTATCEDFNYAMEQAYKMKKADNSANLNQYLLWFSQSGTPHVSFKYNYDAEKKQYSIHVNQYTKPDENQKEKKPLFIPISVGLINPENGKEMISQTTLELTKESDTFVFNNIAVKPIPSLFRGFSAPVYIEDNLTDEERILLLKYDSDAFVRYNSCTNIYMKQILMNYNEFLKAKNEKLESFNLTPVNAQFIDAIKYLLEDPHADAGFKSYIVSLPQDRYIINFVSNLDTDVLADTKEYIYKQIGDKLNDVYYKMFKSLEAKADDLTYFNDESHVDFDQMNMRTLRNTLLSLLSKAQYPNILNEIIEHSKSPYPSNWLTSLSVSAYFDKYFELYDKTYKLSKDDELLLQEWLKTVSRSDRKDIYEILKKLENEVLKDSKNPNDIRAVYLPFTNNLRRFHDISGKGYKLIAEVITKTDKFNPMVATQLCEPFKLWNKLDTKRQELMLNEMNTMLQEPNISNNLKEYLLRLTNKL

Row | Structure (SMILES) | inhibition
1 | O=C(Cc1ccc(S(=O)(=O)N2CCOCC2)s1)NCC1CCCCC1 | 3.48%
2 | CC1(C)Oc2ccc3ccc(=O)oc3c2-c2cn[nH]c21 | 26.5% (active)
3 | O=S(=O)(Nc1ccc(-c2nc3cccnc3s2)cc1)c1ccc(Cl)s1 | 13.1%
4 | Cc1ccc(C)c(NC(=O)c2ccccc2NS(=O)(=O)c2cc([N+](=O)[O-])ccc2C)c1 | 8.58%
5 | CCc1cc2c(=O)c(-c3nc4ccccc4n3C)c(COCC(=O)O)oc2cc1O | 6.97%
6 | CCOc1ccccc1-n1c(SCC(=O)N(C(C)C)C(C)C)nnc1-c1cccnc1 | 5.81%
7 | CCc1c(C)c2cc(Cl)c(O)c(CN3CCCCC3)c2oc1=O | -1.01%
8 | COc1cccc(C(=O)/C(C#N)=N/Nc2cccc(-c3ccnc(C)n3)c2)c1 | 8.84%
9 | COc1cc(/C=C2\SC(=S)N(NS(=O)(=O)c3ccccc3)C2=O)cc(OC)c1OC | 20%
10 | COc1ccc(N(C)C(=S)Nc2ccc3nc(C)c(C)nc3c2)cc1 | 0.41%
11 | COc1ccc2cc3cc(C(=O)NCCN4CCN(c5ccccc5F)CC4)oc3nc2c1 | -0.03%
12 | CCOC(=O)Cc1csc(NS(=O)(=O)c2ccc3c4c(cccc24)C(=O)N3CC)n1 | 23.4% (active)
13 | CCc1cccc(CC)c1NC(=O)COC(=O)c1ccc(F)c(S(=O)(=O)N(CC)CC)c1 | 3.7%
14 | CCOC(=O)c1cc(-c2csc(-c3cccc(Cl)c3)n2)on1 | -3.06%
15 | Cc1occc1-c1nnc(SCC(=O)Nc2ccccc2)n1CCc1ccccc1 | 0.44%
16 | Cc1ccc(C2Nc3ccc4ccccc4c3C3=C2C(=O)CC(C)(C)C3)o1 (configuration not stated) | 16%
17 | COc1ccc(OC)c(S(=O)(=O)N2CCC(C(=O)NCc3ccccc3)CC2)c1 | 57.9% (active)
18 | CCOC(=O)N1CCN(C(=O)CCl)CC1 | 2.94%
19 | CC1CCCCN1C(=O)c1cc(-c2ccc(Cl)c(Cl)c2)on1 (configuration not stated) | -16.2%
20 | COc1ccccc1CNC(=O)C(Cc1c[nH]c2ccccc12)NC(=O)OCc1ccccc1 (configuration not stated) | 2.3%
21 | CCCCn1c(SCC(=O)Nc2nccs2)nc2ccccc2c1=O | 1.43%
22 | CCCC[C@@H]1CNC(=S)N1CCCc1cc(OC)c(OC)c(OC)c1 | 2.36%
23 | O=c1c2ccccc2nc(-c2cccc(Cl)c2)n1O | 26.1% (active)

Row | Structure (SMILES) | inhibition
24 | CC1CCc2nc3ccc(S(=O)(=O)N4CCC(C(=O)N5CCCCCC5)CC4)cc3c(C(=O)O)c2C1 (configuration not stated) | 13.6%
25 | NC(=O)Cn1c(=O)n(CCc2ccccc2)c(=O)c2c3c(sc21)CCCC3 | -0.91%
26 | O=C1NC(=S)N/C1=C\c1ccccc1OCc1ccc(C(=O)O)cc1 | 14.7%
27 | C/C=C/C(=O)N1CC2(CC(c3cccc(NC(=O)CC(c4ccccc4)c4ccccc4)c3)=NO2)C[C@H]1C(N)=O (some centres not stated) | 12.4%
28 | Cc1ccc(-c2n[nH]c(=O)c3ccccc23)cc1N | 12.6%
29 | CSc1ccc(S(=O)(=O)NC(C)c2ccccc2)cc1 (configuration not stated) | -2.61%
30 | C/C(CC(=O)Nc1ccccc1)=N\NC(=O)COc1ccc(C)cc1Br | 2.81%
31 | CSC1=N/C(=C\c2ccc(Br)o2)C(=O)S1 | 1.89%
32 | O=C(Nc1cccc(F)c1)c1cc(S(=O)(=O)N2CCOCC2)cs1 | 9%
33 | COC(=O)C(Cc1ccccc1)NC(=O)C(CC(C)C)NC(=O)OC(C)(C)C (stereo not drawn) (Boc-Leu-Phe-OMe; configuration not given here) | -2.73%
34 | O=C(COC(=O)Cc1ccc(F)cc1)NCc1ccco1 | 4.03%
35 | O=C(NCc1cccs1)C1CCCN(S(=O)(=O)c2cccc3cccnc23)C1 (configuration not stated) | 21.9%
36 | CC1(C)CC(=O)C2=C(C1)Nc1cc(C(=O)c3ccccc3)ccc1NC2c1ccccn1 (configuration not stated) | 18.1%
37 | Cn1c(=O)c2c(nc(SCCN3CCOCC3)n2Cc2ccccc2)n(C)c1=O | 7.6%
38 | Cc1nnc(NC(=O)c2sc3ccccc3c2Cl)s1 | 27.1% (active)
39 | Cc1ccc(C(=O)Nc2ccccc2C(=O)N2CCCCCC2)cc1 | 4.87%
40 | NC1=NC(=O)/C(=C\c2ccco2)S1 | 9.69%
41 | Cc1ccc(S(=O)(=O)/N=C2/C=C(Sc3ncn[nH]3)C(=O)c3ccccc32)cc1 | 14.9%
42 | COc1ccc(NC(=S)N(CCc2c(C)[nH]c3ccccc23)Cc2ccco2)cc1 | -1.5%
43 | Cc1cccc(/C=N/NC(=O)c2cc(-c3cccnc3)nc3ccccc23)c1 | 5.37%
44 | CC(C)CCNC(=O)CNC(=S)N(Cc1ccccc1)Cc1cccnc1 | -3.15%
45 | Cc1c(C(=O)OC2CCCC2)[nH]c2c1C(=O)CC(c1ccco1)C2 (configuration not stated) | 25.6% (active)
46 | CCOC(=O)c1c(C)oc2ccc(NS(=O)(=O)c3ccc(C(=O)O)cc3)cc12 | 10.2%

Row | Structure (SMILES) | inhibition
47 | COc1ccc([N+](=O)[O-])cc1N(CC(O)Cn1nnc2ccccc21)S(=O)(=O)c1ccc(C)cc1 (configuration not stated) | 23.6% (active)
48 | CCn1c(COc2ccc(=O)n(-c3ccccc3)n2)nnc1SCc1ccccc1 | 1.85%
49 | CCOC(=O)N1CCN(C(=O)CCCOc2ccccc2)CC1 | 3.31%
50 | COc1ccc(S(=O)(=O)Nc2cc(Cl)ccc2OC)cc1 | 4.45%
51 | OCCNc1nc(OCC(F)(F)F)nc(N2CCN(C34CC5CC(CC(C5)C3)C4)CC2)n1 | 9.11%
52 | O=C(NN1C(=O)/C(=C/C=C/c2ccco2)SC1=S)c1ccncc1 | 17.5%
53 | Cc1ccnc(NC(=O)CCCOc2ccc(Cl)cc2C)c1 | -1.52%
54 | O=C(N/N=C\c1ccc([N+](=O)[O-])o1)C1COc2ccccc2O1 (configuration not stated) | 15.2%
55 | O=C(CCn1c(=O)oc2ccccc21)Nc1ccc2c(c1)OCCO2 | -5.19%
56 | O=C(Oc1ccccc1N1C(=O)C2CCCCC2C1=O)c1ccccc1F (configuration not stated) | 4.73%
57 | Cc1ccc(-c2[nH]ncc2/C=C(\C#N)C(=O)NC2CCCCC2)cc1 | 24.9% (active)
58 | O=C(Cc1c(Cl)cccc1Cl)NCCc1ccc(Cl)cc1 | 13.8%
59 | Cc1cc(C2=CC(C)(c3cc(C)oc3C)Nc3nc(C(F)(F)F)nn32)c(C)o1 (configuration not stated) | 6.98%
60 | Cc1cnc(C)c(N2CCC(C(=O)NCc3cccs3)CC2)n1 | 3.94%
61 | Cc1cccc(C)c1OCC(=O)NCc1nnc(SCC(=O)NC2CCCCC2C)n1C (configuration not stated) | 24.1% (active)
62 | CNC(=S)N/N=C(\C)c1ccc2c(c1)OCO2 | 6.47%
63 | Cc1ccc(N2CC(C(=O)NCCCn3ccnc3)CC2=O)cc1 (configuration not stated) | -4.35%
64 | Cc1occc1C(=O)N/N=C/c1ccccn1 | 3.01%
65 | CCOc1cc(/C=C2/SC(=O)N(CC(=O)N3CCc4ccccc4C3)C2=O)ccc1OCC(=O)O | 12.8%
66 | Cc1nc(SCC(=O)NCc2cccs2)nc(C)c1C | 1.91%
67 | O=C(Nc1ccccc1)/C(=C/c1cccnc1)NC(=O)c1ccco1 | -3.98%
68 | Cc1ccc2oc(=O)n(Cc3ccccc3OC(C)C)c2c1 | 1.91%
69 | CCOC(=O)COc1cc2oc(=O)cc(C)c2cc1[N+](=O)[O-] | 1.36%

Row | Structure (SMILES) | inhibition
70 | Cc1nc2ccccc2c2oc(C(=O)NC3CC3)cc12 | 1.86%
71 | COc1ccc(/C=C2\SC(=S)N(N3CCOCC3)C2=O)c(OC)c1 | 1.37%
72 | O=C(CSc1nnc(-c2cccs2)o1)OCc1ccccc1 | 5.09%
73 | O=C(CCCN1C(=O)/C(=C/c2ccccc2Cl)SC1=S)NNC(=O)c1cccnc1 | 2.83%
74 | O=C(OCn1nnc2ccccc2c1=O)c1cc(-c2ccccc2Cl)nc2ccccc12 | 12.3%
75 | O=C(CSc1nc2ccccc2o1)Nc1cc(C(F)(F)F)ccc1N1CCOCC1 | 8.71%
76 | Cc1ccc(C(=O)Cn2nnc3ccccc32)cc1C | 5.82%
77 | Cc1cccc(NC(=O)NCc2ccc3c(c2)OCO3)c1C | -4.45%
78 | CCNS(=O)(=O)c1ccc(CCC(=O)Nc2ccccc2)cc1 | 3.88%
79 | COc1cc(C(=O)NCc2cn3ccccc3n2)cc(OC)c1OC | 9.74%
80 | COc1cc2c(cc1OC)CN(C(=O)CSc1nnc(C)s1)CC2 | 25.4% (active)
81 | Cc1ccc(C(=O)C2=C(O)C(=O)N(Cc3ccccc3)C2c2cccnc2)o1 (configuration not stated) | 15.2%
82 | CN(C)c1ccc(NC(=O)Cn2c(=O)n(Cc3ccccc3)c(=O)c3ccccc32)cc1 | 10.9%
83 | Cc1cc(C)n2nc(C(=O)NCc3ccco3)cc2n1 | 8.12%
84 | COC(=O)c1ccc(COc2ccccc2/C=N/NS(=O)(=O)c2ccccc2)cc1 | 3.52%
85 | CCNc1nc(Cl)nc(-c2cn(-c3ccccc3)c3ccccc23)n1 | -7.96%
86 | COC(=O)c1cc(C(=O)OC)cc(N2C(=O)CC(NNC(=O)c3ccccc3Br)C2=O)c1 (configuration not stated) | 17.2%
87 | Cc1ccc(N=N/C(=C\O)C(=O)c2ccncc2)cc1 | 27.6% (active)
88 | Cn1c(=O)c2c(nc(SCCN3CCOCC3)n2Cc2ccc(F)cc2)n(C)c1=O | -1.46%
89 | O=C1NC(=S)N/C1=C\c1cccc([N+](=O)[O-])c1 | -1.35%
90 | O=C(Nc1cccc(O)c1)c1ccccc1[N+](=O)[O-] | -3.03%
91 | CC(=O)c1sc2nc(C)cc(C)c2c1N | 3.82%
92 | C=CCc1c(C)nc2c(C)cccc2c1SC(=N)N | 1.57%
